Test systems include SR leukemia; RPMI-8226 leukemia; OVCAR-8 ovarian; OVCAR-5 ovarian; OVCAR-4 ovarian; SK-OV-3 ovarian; IGROV1 ovarian; OVCAR-3 ovarian; HS 578T breast; NCI/ADR-RES ovarian; T-47D breast; BT-549 breast; MDA-MB-435 melanoma; SW-620 colon; MCF7 breast; HCT-116 colon; KM12 colon; HCC-2998 colon.
What all share (test): NCI-60 one-dose screen, 48 h (100 = growth as untreated, 0 = no growth, -100 = all killed)
Common to all, as to conditions: 10 µM unless noted

SMILES strings stand for the structures. Several values for one entry are separate records, joined by “and”; a condition that tells them apart may be missing. Equal entries are not always repeated. The panel holds about 83,000 compounds, 20% with a hit somewhere; the sample as a whole holds those more often.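 Single-dose data. Exposure time 48 hours. Values below 10 considered active.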 Activity calls are given as the source filed them.

For `O=C(O)C1C2C=CC(C2)C1C(=O)O` (stereo not drawn), the growth is 108% (inactive) and 36.9% (inactive) and 94.8% (inactive) with SR leukemia; 103% (inactive) and 29.3% (inactive) and 98.3% (inactive) in the assay on RPMI-8226 leukemia; 103% (inactive) and 27.9% (inactive) in the assay on OVCAR-8 ovarian; 102% (inactive) and 35.6% (inactive) and 98.9% (inactive) in the assay with OVCAR-5 ovarian; 99.2% (inactive) and 106% (inactive) with OVCAR-4 ovarian; 113% (inactive) and 65.1% (inactive) and 106% (inactive) in the assay on SK-OV-3 ovarian. Moreover, the growth is 95.2% (inactive) and 25.2% (inactive) and 106% (inactive) with IGROV1 ovarian; 113% (inactive) and 41.1% (inactive) and 108% (inactive) in the assay with OVCAR-3 ovarian; 102% (inactive) and 105% (inactive) in the assay with HS 578T breast; 104% (inactive) and 112% (inactive) and 118% (inactive) with NCI/ADR-RES ovarian; 103% (inactive) and 79.5% (inactive) and 101% (inactive) with T-47D breast; 96.8% (inactive) and 58.3% (inactive) and 105% (inactive) in the assay with BT-549 breast. Further, the growth was 101% (inactive) and 19.1% (inactive) and 100% (inactive) in the assay on MDA-MB-435 melanoma; 104% (inactive) and 22.1% (inactive) and 103% (inactive) with SW-620 colon; 97.4% (inactive) and 5.27% (active) and 104% (inactive) with MCF7 breast; 104% (inactive) and 17.3% (inactive) and 112% (inactive) in the assay on HCT-116 colon; 106% (inactive) and 25.4% (inactive) and 104% (inactive) with KM12 colon.

With `COc1cc2nc(N3CCN(C(=O)C4COc5ccccc5O4)CC3)nc(N)c2cc1OC` (stereo not drawn), the growth is 70.4% (inactive) and 83.6% (inactive) with SR leukemia; 100% (inactive) and 86.9% (inactive) and 102% (inactive) in the assay with RPMI-8226 leukemia; 91.7% (inactive) and 94.7% (inactive) and 101% (inactive) with OVCAR-8 ovarian; 127% (inactive) and 112% (inactive) and 96.7% (inactive) in the assay with OVCAR-5 ovarian; 92.4% (inactive) and 93.2% (inactive) and 98.9% (inactive) in the assay on OVCAR-4 ovarian; 114% (inactive) and 103% (inactive) and 105% (inactive) in the assay with SK-OV-3 ovarian. For the same molecule, the growth with IGROV1 ovarian was 93.4% (inactive) and 109% (inactive) and 95.6% (inactive); with OVCAR-3 ovarian, 107% (inactive) and 109% (inactive) and 103% (inactive); in the assay on HS 578T breast, 93.7% (inactive) and 118% (inactive); with NCI/ADR-RES ovarian, 93.9% (inactive) and 97.6% (inactive) and 110% (inactive); in the assay on T-47D breast it was 91.2% (inactive) and 93.6% (inactive) and 96% (inactive); in the assay on BT-549 breast, 86.9% (inactive) and 96.6% (inactive) and 105% (inactive). Also, the growth in the assay on MDA-MB-435 melanoma is 96.5% (inactive) and 90.2% (inactive) and 92.2% (inactive); in the assay with SW-620 colon, 92% (inactive) and 97.7% (inactive) and 109% (inactive); in the assay on MCF7 breast it was 91.7% (inactive) and 95.2% (inactive) and 101% (inactive); in the assay on HCC-2998 colon it was 102% (inactive) and 105% (inactive) and 108% (inactive); with KM12 colon it was 103% (inactive) and 99.6% (inactive) and 102% (inactive).

For `Cn1cnc([N+](=O)[O-])c1Sc1ncnc2nc[nH]c12`, the growth is 44.9% (inactive) in the assay on SR leukemia; 34.1% (inactive) and 36.5% (inactive) in the assay on RPMI-8226 leukemia; 50% (inactive) and 75.4% (inactive) with OVCAR-8 ovarian; 61.8% (inactive) and 71.6% (inactive) with OVCAR-5 ovarian; 39.7% (inactive) and 53.2% (inactive) with OVCAR-4 ovarian; 16.9% (inactive) in the assay with SK-OV-3 ovarian. The growth with IGROV1 ovarian was 74.5% (inactive) and 83.4% (inactive); in the assay with OVCAR-3 ovarian it was 50.8% (inactive) and 39.5% (inactive); in the assay on HS 578T breast, 79.6% (inactive) and 69.1% (inactive); in the assay with NCI/ADR-RES ovarian, 67.2% (inactive) and 57.4% (inactive); in the assay on T-47D breast, 65.4% (inactive) and 79.7% (inactive); in the assay with BT-549 breast, 70.7% (inactive). In addition, the growth was 33.7% (inactive) and 35.7% (inactive) in the assay on MDA-MB-435 melanoma; 93.8% (inactive) and 94.7% (inactive) in the assay on SW-620 colon; 50% (inactive) and 60.1% (inactive) with HCT-116 colon; 64.4% (inactive) and 55% (inactive) in the assay with HCC-2998 colon; 51.2% (inactive) and 65.2% (inactive) in the assay on KM12 colon.

`CC1=C(/C=C/C(C)=C/C=C/C(C)=C/C(=O)O)C(C)(C)CCC1`: the growth with SR leukemia is 68.5% (inactive) and 87.1% (inactive) and 68.1% (inactive); with RPMI-8226 leukemia it was 31.4% (inactive) and 4.62% (active) and 31.1% (inactive); in the assay on OVCAR-8 ovarian it was 87% (inactive) and 89.2% (inactive); in the assay with OVCAR-5 ovarian it was 120% (inactive) and 110% (inactive); in the assay with OVCAR-4 ovarian, 86.9% (inactive) and 92% (inactive) and 85% (inactive); in the assay on SK-OV-3 ovarian, 72% (inactive) and 90.2% (inactive) and 101% (inactive). Besides, the growth was 99.5% (inactive) and 96% (inactive) and 75.9% (inactive) in the assay on IGROV1 ovarian; 88.2% (inactive) and 95% (inactive) and 107% (inactive) in the assay with OVCAR-3 ovarian; 77.1% (inactive) and 97.4% (inactive) and 75.8% (inactive) with HS 578T breast; 90.9% (inactive) and 95% (inactive) in the assay on NCI/ADR-RES ovarian; 63.4% (inactive) and 86.2% (inactive) and 77.1% (inactive) in the assay on T-47D breast; 100% (inactive) and 84.9% (inactive) and 99.2% (inactive) in the assay with BT-549 breast. Further, the growth is 92.3% (inactive) and 90.7% (inactive) and 107% (inactive) in the assay on MDA-MB-435 melanoma; 111% (inactive) and 106% (inactive) and 116% (inactive) in the assay on SW-620 colon; 68.6% (inactive) and 67.4% (inactive) and 73.2% (inactive) in the assay on MCF7 breast; 83% (inactive) and 98.7% (inactive) and 89.6% (inactive) in the assay with HCT-116 colon; 94.7% (inactive) and 105% (inactive) and 102% (inactive) with KM12 colon.

For the origin of these results see PubChem BioAssay (NCI).
